Each structure is given as a SMILES string. Out of some 16,000 compounds screened, about 4,000 (25%) were called active. About 26% were inconclusive and are not listed. Not all results are given here. Values without a mark were called inactive. The call rests on the fitted dose curve; in most records, active means well fitted curve in the direction sought with a large enough effect; inconclusive means small, poorly fitted or top-dose-only effect, or effect the other way; inactive means no such curve, though single readings can be large or run the other way.
On the % scale 0 is the no-effect control and ±100 the full control effect.

The target of the assay is Cytochrome P450 2C9 (Homo sapiens) (UniProt P11712). Kind of assay: Cytochrome panel assay with activity outcomes. The following applies: recombinant CYP, pro-luciferin dealkylation, luminescence, p450-cyp2c9; series mostly up to 57.1 µM.
Chain of Cytochrome P450 2C9 (Homo sapiens) (P11712 whole entry, looked up): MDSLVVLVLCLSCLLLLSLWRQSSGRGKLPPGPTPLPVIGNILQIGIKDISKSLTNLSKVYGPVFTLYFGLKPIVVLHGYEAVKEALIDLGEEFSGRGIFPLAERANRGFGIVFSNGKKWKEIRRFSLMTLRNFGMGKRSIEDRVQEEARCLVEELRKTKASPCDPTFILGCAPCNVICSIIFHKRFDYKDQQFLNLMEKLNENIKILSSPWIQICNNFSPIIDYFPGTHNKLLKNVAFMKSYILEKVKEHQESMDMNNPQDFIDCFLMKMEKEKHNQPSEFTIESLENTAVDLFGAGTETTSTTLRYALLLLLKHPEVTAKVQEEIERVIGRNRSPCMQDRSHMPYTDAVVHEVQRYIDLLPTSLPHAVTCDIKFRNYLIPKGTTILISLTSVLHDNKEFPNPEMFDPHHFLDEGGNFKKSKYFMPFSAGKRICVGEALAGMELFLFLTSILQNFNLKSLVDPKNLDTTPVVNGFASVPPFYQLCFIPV
With `O=c1cnc2cnc(Oc3cccc(Cl)c3)nc2n1C1CC1`, the AC50 is 6.31 µM (active).

Consider `Cc1cnc(CNc2cc(-c3ccccc3Cl)ncn2)cn1`, for which the activity, negative = inhibition was 8.89% [at 2.29 µM].

Take `O=C(CSc1nnc(SCc2cccc3ccccc23)s1)c1ccc2c(c1)OCO2`: the AC50 is 4.47 µM (active).

With `NC(=O)Nn1c(CCC(=O)O)ccc1-c1ccc(F)cc1`, the AC50 entry was “inactive”.

Regarding `CCOC(=O)N1CCN(C(=O)c2cc(-c3ccc(F)cc3)[nH]c2C)CC1`, the AC50 result is “inactive”.

Take `CN1C[C@H](c2ccccc2)C(O)([C@]2(c3ccccc3)CN(C)C[C@@H](c3ccccc3)C2=O)[C@H](c2ccccc2)C1` (some centres undefined): the activity, negative = inhibition was 5.9% [at 11.4 µM].

`CO/N=C(/C)CCC(=O)OC[C@@H]1O[C@H](C#Cc2ccccc2)C=C[C@@H]1Oc1ccc(C)cc1`: the activity, negative = inhibition is -2.9% [at 11.4 µM].

For `NC[C@@H]1O[C@H](O[C@@H]2[C@H](O[C@@H]3O[C@H](CO)[C@@H](COC[C@H]4O[C@@H](CN)[C@@H](O)[C@@H](O)[C@@H]4N)[C@@H]3O)[C@@H](O)[C@@H](N)C[C@H]2N)[C@@H](N)[C@H](O)[C@@H]1O`, the activity, negative = inhibition was -9.36% [at 25.6 µM].

For `OC(COCc1ccccc1)Cn1cnc2ccccc21` (centres undefined), the concentration at half-maximal activity (AC50) is 12.6 µM (active).

For `COc1ccc(-c2cc(C(F)(F)F)nc(N3CCN(C)CC3)n2)cc1OC`, the AC50 result was “inactive”.

Take `O=C(NCCC1=CCCCC1)C1CCCN(c2nc3ccccc3o2)C1` (centres undefined): the half-maximal activity concentration (AC50) was 3.55 µM (active).

Regarding `CCOC(=O)CCN1C(=O)[C@H]2[C@H]3[C@H](O)[C@H](O)C/C(=N/OC[C@@H](O)COCc4ccco4)[C@@H]3CC[C@@H]2C1=O`, the activity, negative = inhibition was -5.27% [at 11.4 µM].

Consider `CCOC(=O)N1CCN(C(=O)c2cnc3n(c2=O)CCS3)CC1`, for which the AC50 result was “inactive”.

Take `CN1Cc2c(N)cccc2[C@H](c2ccccc2)C1`: the AC50 entry is “inactive”.

As for `COc1ccc(NC2=NCC(=O)N2Cc2cccs2)cc1`, the AC50 is 14.1 µM (active).

With `CCCC(=O)Nc1c(C)n[nH]c1C`, the AC50 entry was “inactive”.

On to `O=C(CCCCCn1c(=O)[nH]c2ccsc2c1=O)NCc1ccc2c(c1)OCO2`, for which the AC50 was 4.47 µM (active).

As to `CN(C)c1nccc(N(Cc2ccccc2)Cc2ccccc2)c1C#N`, the AC50 is 2.24 µM (active).

In the case of `Cc1cc(C)c(C(N)=O)c(SCC(=O)c2ccc(Cl)cc2)n1`, the AC50 is 12.6 µM (active).

In the case of `Cc1nc2ncnn2c(C)c1CCC(=O)NCc1ccccc1`, the AC50 result is “inactive”.

In the case of `c1ccc(Nc2nc(-c3ccc4c(c3)OCO4)nc3ccccc23)cc1`, the activity, negative = inhibition is -5.32% [at 2.29 µM].

`Cn1c(=O)c2c(ncn2CN2CCN(Cn3cnc4c3c(=O)n(C)c(=O)n4C)CC2)n(C)c1=O`: the activity, negative = inhibition is 5.13% [at 11.4 µM].

For the compound `NC(=NCCC[C@H](N)C(=O)O)NO`, the AC50 result was “inactive”.

`Cc1ccc2nc(Nc3ccccc3O)nc(-c3ccccc3)c2c1`: the AC50 was 8.91 µM (active).

`N[C@@H](CO)C(=O)O`: the AC50 entry is “inactive”.

Turning to `CC1(C)S[C@@H]2[C@H](NC(=O)[C@@H](N)c3ccccc3)C(=O)N2[C@H]1C(=O)O[C@H]1OC(=O)c2ccccc21`, the AC50 entry was “inactive”.

Consider `COc1ccc2nc3c(c([Si](C)(C)C(C)(C)C)c2c1)Cn1c-3cccc1=O`, for which the AC50 was 12.6 µM (active).

On to `Cc1nc2c(ccc3nc(NC(=O)c4ccc5c(c4)OCCO5)sc32)s1`, for which the AC50 is 0.708 µM (active).

Turning to `Cc1cc(C)c2c(=O)[nH]c(SCC(=O)N(C)C)nc2n1`, the AC50 entry is “inactive”.

As to `CN1CCN(c2ncc3ncc(=O)n(C[C@H]4CCCO4)c3n2)CC1`, the AC50 entry was “inactive”.

`OC(c1ccccc1)(c1ccc(F)cc1)C(c1ccccc1)N1CCOCC1` (centres undefined): the half-maximal activity concentration (AC50) is 11.2 µM (active).

In the case of `CCOc1ccc(NC(=S)N(Cc2ccc(Cl)cc2)Cc2ccco2)cc1`, the AC50 is 10 µM (active).

Consider `CCCCNCCOCCSc1ccc(Cl)cc1`, for which the AC50 result was “inactive”.

For the compound `COc1ccccc1-c1cncnc1NCc1cnc(C)cn1`, the activity, negative = inhibition is 14.1% [at 2.29 µM].

With `COc1ccc(C[N+](C)(C)N)cc1OC`, the activity, negative = inhibition is 13.9% [at 11.4 µM].

For `Cc1cc(C)c2c(SCc3ccc(Cl)cc3Cl)nc(N)nc2n1`, the activity, negative = inhibition is -3.34% [at 11.4 µM].

Regarding `CCNC(=S)NNC(=O)c1cc(CC(C)C)nc2ccccc12`, the AC50 was 2.82 µM (active).

Consider `CCOc1ccc(CC(=O)Nc2sc(Cc3ccccc3)c(C)c2C(N)=O)cc1OCC`, for which the AC50 entry was “inactive”.

As for `O=C(/C=C/c1ccccc1)N/C(=C/c1ccccc1)C(=O)Nc1ccccc1O`, the AC50 was 4.47 µM (active).

As for `CCn1c2ccccc2c2cc(N=C3SC(CC(=O)Nc4ccccc4)C(=O)N3C)ccc21` (centres undefined), the AC50 is 0.126 µM (active).

As to `CCOC(=O)c1sc2nc3c(cc2c1N)COC(C(C)C)C3` (centres undefined), the AC50 entry was “inactive”.

For `COc1ccc([C@@H](Nc2ccccn2)c2cc(C(C)(C)C)cc(C(C)(C)C)c2O)cc1`, the AC50 was 2.51 µM (active).

Regarding `O=C(O)[C@H](/C=C\c1ccccc1)c1ccccc1`, the activity, negative = inhibition was -17.8% [at 11.4 µM].

For `CN1CCN(NC(=O)c2ccccc2F)CC1`, the AC50 result is “inactive”.

In the case of `Cc1c(C)n(C(=O)CN2CCC(C)CC2)c2ccccc12`, the AC50 entry is “inactive”.

As to `CC(C)N1CCN(c2ccc(OC[C@@H]3CO[C@@](Cn4cncn4)(c4ccc(Cl)cc4Cl)O3)cc2)CC1`, the AC50 entry was “inactive”.

`Nc1ccc(Sc2cnn(-c3ccccc3)c(=O)c2Cl)cc1`: the AC50 is 1 µM (active).

With `NCCCCCCCCCCNS(=O)(=O)c1cccc2c(Cl)cccc12`, the AC50 was 0.0501 µM (active).

`CCCN1C[C@H](CSC)C[C@H]2c3cccc4[nH]cc(c34)C[C@@H]21`: the AC50 result is “inactive”.

With `C/C(CCN1CCc2nc(-c3ccccc3)c(-c3ccccc3)cc2C1)=N\O[C@@H](C)CN1CCCc2nc(C)c(C)cc21`, the activity, negative = inhibition was -19.9% [at 11.4 µM].

Consider `Cc1ccc(NC(=O)/C(=C/c2cccc([N+](=O)[O-])c2)NC(=O)C2CCCCC2)c(C)c1`, for which the AC50 entry was “inactive”.

For the compound `CCN1C(=O)[C@H]2[C@H]3[C@H](O)[C@H](O)C/C(=N/O[C@@H](C)c4cn([C@H]5COC[C@H]5O)nn4)[C@@H]3CC[C@@H]2C1=O`, the activity, negative = inhibition was 9.59% [at 11.4 µM].

On to `c1ccc2nc(C3=NCCN3)cnc2c1`, for which the AC50 result was “inactive”.

As for `C#CCOC(=O)Nc1ccc(=O)n(Cc2c(Cl)cccc2Cl)c1`, the AC50 was 1.58 µM (active).

The values are drawn from PubChem BioAssay AID1851 (National Center for Advancing Translational Sciences (NCATS), 2009).
